FBPA Giardia inh: blocks Giardia fructose-bisphosphate aldolase activity | AID 2451 | 290,000 tested, 0.71% active | Potency, µM (top dose mostly 59.6 µM), without a hit: at the highest dose activity, negative = inhibition, actives largely listed as inhibitors | purified Giardia FBPA | A8B2U2; note: nearly all actives have a fitted effect of over 55% in size
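Giardia FBPA (40 nM reagent) was preincubated 10 min at RT with compound (up to 57.5 uM final), then substrate plus GAPDH/TPI/NAD/arsenate coupling system with diaphorase/resazurin was added; resorufin fluorescence (525/598 nm) was read after 20 min.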
Sm TGR inh: S. mansoni TGR enzyme inhibition; Q962Y6; purified TGR, DTNB reduction, TNB absorbance 405 nm; Potency, µM (doses to about 114 µM), for inactives: at the top dose activity change, negative = inhibition, usual class: inhibitors; 360,000 tested, 3% active; note: nearly all actives have a fitted effect of over 60% in size
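Kinetic colorimetric format: TGR-catalysed, NADPH-driven DTNB reduction monitored via TNB absorbance. Enzyme dispensed at 20 nM; compound exposure 15 min at room temperature before reaction start.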
AmpC inh detg: inhibitors of E. coli AmpC beta-lactamase with detergent | AmpC hydrolysis of nitrocefin, absorbance 480 nm, 0.01% Triton | Potency, µM (highest dose often 114 µM), for the others: top-dose activity change, negative = inhibition, usual class: inhibitors | AID 485294 | P00811 | 370,000 tested, 0.041% active;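 note: 0% = no-compound wells and -100% = no-enzyme wells; nearly all actives have a fitted effect of over 25% in size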
Target sequence (P00811 whole entry, looked up): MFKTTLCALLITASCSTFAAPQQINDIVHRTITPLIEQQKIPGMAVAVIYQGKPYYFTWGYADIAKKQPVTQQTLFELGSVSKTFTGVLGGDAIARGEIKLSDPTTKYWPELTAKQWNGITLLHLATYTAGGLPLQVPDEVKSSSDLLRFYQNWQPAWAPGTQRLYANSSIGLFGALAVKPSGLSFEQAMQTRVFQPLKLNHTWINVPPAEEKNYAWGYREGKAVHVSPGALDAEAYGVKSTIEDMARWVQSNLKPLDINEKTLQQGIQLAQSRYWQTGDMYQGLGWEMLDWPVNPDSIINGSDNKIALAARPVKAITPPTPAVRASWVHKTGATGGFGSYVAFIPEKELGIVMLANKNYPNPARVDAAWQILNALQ
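20 mM phosphate pH 7.0 + 0.01% (detergent screen) or 0.0001% Triton X-100; 5.3 nM AmpC reagent; cpd preinc 15 min RT; nitrocefin (800 uM stock) to start; A480 q20 s × 4 min; Activity was normalised to no-enzyme and no-compound control wells.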
RE007 growth inh: less growth of the S. pombe RE007 Vpr strain | S. pombe RE007 Vpr strain, BacTiter-Glo ATP luminescence, 24 h | Potency, µM (series often up to 92.2 µM), inactives show top-dose activity change, negative = less growth, usual class: inhibitors | 360,000 tested, 0.21% active | AID 651644; active = well fitted falling curve with a large enough effect; inconclusive = small, poorly fitted or top-dose-only effect; inactive = no such curve, though single readings can be large or run the other way; note: nearly all actives have a fitted effect of over 50% in size
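Fission yeast RE007 carrying one integrated HIV-1 vpr copy, seeded at OD 0.01 in PMG+AL medium with 23 nL pinned compound. Grown 24 h at 30 degrees; viability read by BacTiter-Glo luminescence after 5 min.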
AmpC no deterg: AmpC beta-lactamase inhibition without detergent | P00811 | Potency, µM (doses to about 57.1 µM), for the others: top-dose activity change, negative = inhibition, most hits filed as inhibitors | AmpC nitrocefin hydrolysis, absorbance 480 nm, 0.0001% Triton | 330,000 tested, 0.52% active;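 note: plate controls were no compound for no effect and no enzyme for full effect; nearly all actives have a fitted effect of over 20% in size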
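AmpC (5.3 nM in the dispensed reagent) in 20 mM phosphate pH 7.0 with 0.01% (detergent screen) or 0.0001% Triton X-100 was preincubated with compounds for 15 min at room temperature. Nitrocefin was then added from an 800 uM solution, and hydrolysis was followed at 480 nm.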
Numbers without * were called inactive. Only some compounds are listed: those with a hit (about 3.4% of all), similar ones and a draw of the others. Unless noted, calls come from the whole dose curve; as a rule, active = well fitted curve in the direction sought with a large enough effect; inconclusive = small, poorly fitted or top-dose-only effect, or another doubt; inactive = no such curve, though single readings can be large; an effect the other way counts as inactive or inconclusive. Unless noted, % is set by controls: 0 for no effect and ±100 for the full control effect; potency is the fitted concentration of half-maximal effect.

COc1ccc(S(=O)(=O)NCCSCc2ccco2)cc1Cl was read as FBPA Giardia inh 4.6%, Sm TGR inh 31.6µM*, AmpC inh detg inconclusive, RE007 growth inh 5.5% and AmpC no deterg -32.3%.
Screening CNC(=O)c1sc(Nc2cc(C)ccc2C)nc1C returned FBPA Giardia inh 2.1%, Sm TGR inh 0.5%, AmpC inh detg 3.9%, RE007 growth inh -0.2% and AmpC no deterg -11.6%.
For O=C(Cn1nc(C(=O)O)c2ccccc2c1=O)Nc1cc(Cl)cc(Cl)c1 the results were FBPA Giardia inh 3.3%, Sm TGR inh -14.4%, AmpC inh detg -2.9%, RE007 growth inh 0.0% and AmpC no deterg 11.2µM*.
`CC1(C)CC(=O)C(C(c2ccc(Br)cc2)C2C(=O)CC(C)(C)CC2=O)C(=O)C1` gave FBPA Giardia inh 5.1%, Sm TGR inh 17.8µM*, AmpC inh detg -9.8%, RE007 growth inh -11.0% and AmpC no deterg -2.5%.
Cc1cccc(-c2c3c(=O)n(C)c(=O)n(C)c3cn2CC2CCCO2)c1 (centres undefined) was read as FBPA Giardia inh 0.5%, Sm TGR inh 35.5µM*, AmpC inh detg -1.9%, RE007 growth inh 1.6% and AmpC no deterg -11.6%.
CC(=O)c1ccc(S(=O)(=O)N2CCn3cccc3C2C)cc1 (centres undefined) was read as Sm TGR inh 35.5µM*, AmpC inh detg -1.6%, RE007 growth inh -1.1% and AmpC no deterg -0.4%.
Oc1[nH]c2ccc(Br)cc2c1N=NC(=S)Nc1ccc(F)cc1 was read as FBPA Giardia inh 6.4%, Sm TGR inh -2.2%, AmpC inh detg 2.3%, RE007 growth inh 2.4% and AmpC no deterg -48.6%.
COc1ccc(-n2c(Cc3cccn3C)nnc2SCC(=O)NCc2ccc(F)cc2)cc1 was read as FBPA Giardia inh -2.3%, Sm TGR inh -35.8%, AmpC inh detg inconclusive, RE007 growth inh 0.0% and AmpC no deterg 83.8%.
COC(=O)c1ccc(C(NC(=O)OCc2ccccc2)/C(=C/[C@@H](C)C(=O)Nc2ccccc2)c2cccnc2)cc1 (some centres undefined) was read as FBPA Giardia inh 0.0%.
`COc1cccc(C(=O)NN2C(=O)C3C4C=CC(O4)C3C2=O)c1` (centres undefined) gave FBPA Giardia inh 1.7%, Sm TGR inh 20µM*, AmpC inh detg -3.0%, RE007 growth inh -2.6% and AmpC no deterg -9.6%.
For CCc1c(C(C)S(=O)(=O)c2ccc(C)cc2)[nH]c(=O)n1-c1ccc(OC(F)(F)F)cc1 (centres undefined) the results were FBPA Giardia inh 14.5%, Sm TGR inh 5.62µM*, AmpC inh detg 7.4%, RE007 growth inh 17.0% and AmpC no deterg 1.9%.
`CCOP(=O)(OCC)C(C)(C)NC(=O)c1cc([N+](=O)[O-])cc([N+](=O)[O-])c1` gave FBPA Giardia inh -4.9%, Sm TGR inh -7.2%, AmpC inh detg -1.8%, RE007 growth inh 20.2% and AmpC no deterg -1.0%.
For Cc1ccc(-c2onc(C)c2C)cc1S(=O)(=O)NC1CCC(C)CC1 (centres undefined) the results were Sm TGR inh 8.3% and AmpC inh detg 4.4%.
For COc1ccccc1CNC(=O)c1ccc(Nc2nc3ccccc3n3nnnc23)cc1 the results were Sm TGR inh -0.4% and AmpC inh detg inconclusive.
`NC(=O)C1CCN(C2=C(NS(=O)(=O)c3ccc(Cl)cc3)C(=O)c3ccccc3C2=O)CC1` gave FBPA Giardia inh inconclusive, Sm TGR inh 11.2µM*, AmpC inh detg -1.0%, RE007 growth inh -0.9% and AmpC no deterg 79.8%.
Cc1ccc(C(=O)OCC(=O)c2c[nH]c3ccccc23)cc1S(=O)(=O)N1CCCCC1 was read as FBPA Giardia inh -2.3%, Sm TGR inh -1.4%, AmpC inh detg -13.1%, RE007 growth inh 5.3% and AmpC no deterg 15.8µM*.
`COc1cc(NCc2ccc3nc(N)nc(N)c3c2C)cc(OC)c1OC` gave FBPA Giardia inh 5.61µM*.

Source: PubChem
